Targets with a hit are over-represented here; the source holds about 7,900 in all. About 0.6% of all pairs of compound and target were hits.
How the values were obtained:
Experiment in all cases: log2 fold change, soluble protein after heating vs DMSO (PISA); higher = thermal stabilisation; K562 cells, 10 uM, 30 min; active = over 0.2 and 3.5 SD of the protein, either way, in both replicates (recomputed)
bafetinib = compound: Cc1ccc(NC(=O)c2ccc(CN3CC[C@H](N(C)C)C3)c(C(F)(F)F)c2)cc1Nc1nccc(-c2cncnc2)n1 [bafetinib]
Summary of the method: (§1)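 K562 cells at 2×10^6 cells/mL were exposed to 10 μM compound for 30 min, then aliquots were heated for 3 min across 48°C-58°C, pooled, and extracted in PBS containing 0.5% NP-40 at 4°C. The supernatant after 21,000xg for 90 min was taken as soluble protein and measured by TMTpro 16plex LC-MS/MS with channel sums equalised. Thermal stability is reported relative to control samples, with values from duplicates. Fold changes are given on a log2 scale.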

[1] = compound: Cc1cccc(CC(=O)N2CCc3c2ccc(-c2cn(C)c4ncnc(N)c24)c3F)n1
Summary of the method: as §1

nilotinib = compound: Cc1cn(-c2cc(NC(=O)c3ccc(C)c(Nc4nccc(-c5cccnc5)n4)c3)cc(C(F)(F)F)c2)cn1 [nilotinib]
Summary of the method: as §1

[2] = compound: Cc1nc(Nc2n[nH]c3c2CN(C(=O)N[C@H](CN(C)C)c2ccccc2)C3(C)C)c2sccc2n1
Summary of the method: as §1

dasatinib = compound: Cc1nc(Nc2ncc(C(=O)Nc3c(C)cccc3Cl)s2)cc(N2CCN(CCO)CC2)n1 [dasatinib]
Summary of the method: as §1

[3] = compound: Cc1ncc(-c2ccnc(Nc3ccc(S(C)(=O)=O)cc3)n2)n1C(C)C
Summary of the method: as §1

[4] = compound: Cn1cc(-c2ccc3c(c2)CCN3C(=O)Cc2cccc(C(F)(F)F)c2)c2c(N)ncnc21
Summary of the method: as §1

[5] = compound: Cn1cc(-c2ccc3nnc(C(F)(F)c4ccc5ncccc5c4)n3n2)cn1
Summary of the method: as §1

tipifarnib = compound: Cn1cncc1[C@@](N)(c1ccc(Cl)cc1)c1ccc2c(c1)c(-c1cccc(Cl)c1)cc(=O)n2C [tipifarnib]
Summary of the method: as §1

mubritinib = compound: FC(F)(F)c1ccc(/C=C/c2nc(COc3ccc(CCCCn4ccnn4)cc3)co2)cc1 [mubritinib]
Summary of the method: as §1

Measured: log2 fold change

WASHC3 (UniProt Q9Y3C0)
inactive: bafetinib -0.06 | [1] -0.032 | nilotinib -0.042 | [2] 0.001 | dasatinib 0.047 | [3] 0.028 | [4] 0.035 | [5] 0.048 | tipifarnib 0.029 | mubritinib 0.003

UBAP2L isoform 5 (UniProt Q14157)
inactive: bafetinib -0.044 | [1] -0.02 | nilotinib -0.003 | [2] -0.015 | dasatinib 0.005 | [3] 0.007 | [4] 0.011 | [5] -0.003 | tipifarnib -0.028 | mubritinib 0.024

TPR (UniProt P12270)
inactive: bafetinib -0.011 | [1] -0.004 | nilotinib 0.056 | [2] 0.04 | dasatinib 0.158 | [3] 0.047 | [4] -0.184 | [5] -0.017 | tipifarnib 0.002 | mubritinib 0.089

TSPAN13 (UniProt O95857)
UniProt O95857, sequence (O95857 whole entry, looked up): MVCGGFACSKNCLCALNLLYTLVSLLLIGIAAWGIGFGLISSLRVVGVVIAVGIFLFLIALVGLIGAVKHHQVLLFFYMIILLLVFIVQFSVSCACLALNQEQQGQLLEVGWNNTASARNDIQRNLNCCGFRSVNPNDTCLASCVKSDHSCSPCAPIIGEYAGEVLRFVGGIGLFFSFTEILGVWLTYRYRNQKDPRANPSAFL
inactive: bafetinib -0.101 | [1] 0.014 | nilotinib 0.056 | [2] -0.035 | dasatinib -0.163 | [3] -0.095 | [4] -0.038 | [5] 0.095 | tipifarnib -0.008 | mubritinib 0.226

XPO1 (UniProt O14980)
inactive: bafetinib -0.003 | [1] 0.042 | nilotinib -0.114 | [2] -0.037 | dasatinib -0.154 | [3] 0.001 | [4] 0.005 | [5] -0.008 | tipifarnib -0.159 | mubritinib 0.042

UBAP2L isoform 1 (UniProt Q14157)
inactive: bafetinib -0.006 | [1] -0.043 | nilotinib 0.013 | [2] -0.134 | dasatinib 0.058 | [3] -0.056 | [4] 0.064 | [5] 0.034 | tipifarnib 0.076 | mubritinib 0.07

WAPL isoform 3 (UniProt Q7Z5K2)
inactive: bafetinib 0 | [1] -0.044 | nilotinib -0.011 | [2] 0.01 | dasatinib -0.081 | [3] -0.03 | [4] 0.04 | [5] 0.096 | tipifarnib -0.218 | mubritinib 0.156

TMEM189-UBE2V1 (UniProt I3L0A0)
inactive: bafetinib -0.038 | [1] -0.035 | nilotinib -0.012 | dasatinib -0.009 | [3] 0.055 | [4] 0.015 | [5] 0.069 | tipifarnib 0.056 | mubritinib 0.026
active: [2] 0.229

USP48 isoform 8 (UniProt Q86UV5)
inactive: bafetinib 0.005 | [1] -0.089 | nilotinib -0.097 | [2] -0.362 | dasatinib -0.139 | [3] -0.073 | [4] -0.041 | [5] 0.097 | tipifarnib -0.11 | mubritinib -0.021

TRMT61A (UniProt Q96FX7)
UniProt Q96FX7, sequence (Q96FX7 whole entry, looked up): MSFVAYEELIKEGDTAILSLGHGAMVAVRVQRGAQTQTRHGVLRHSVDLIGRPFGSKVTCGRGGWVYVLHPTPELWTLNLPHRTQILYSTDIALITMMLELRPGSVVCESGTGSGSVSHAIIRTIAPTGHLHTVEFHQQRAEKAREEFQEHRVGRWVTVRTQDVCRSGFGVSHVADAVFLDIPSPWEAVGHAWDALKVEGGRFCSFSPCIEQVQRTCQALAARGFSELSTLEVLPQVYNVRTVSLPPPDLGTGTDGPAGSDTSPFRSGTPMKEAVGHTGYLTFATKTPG
inactive: bafetinib -0.051 | [1] 0.047 | nilotinib 0.036 | [2] 0.046 | dasatinib 0.011 | [3] -0.07 | [4] -0.11 | [5] -0.016 | tipifarnib 0.043 | mubritinib -0.125

WASHC2C, A0A096LPC5
inactive: bafetinib -0.144 | [1] -0.335 | nilotinib 0.093 | [2] -0.101 | dasatinib 0.13 | [3] -0.003 | [4] -0.016 | [5] -0.082 | tipifarnib 0.283 | mubritinib 0.123

WDR18 (UniProt Q9BV38)
inactive: bafetinib -0.031 | [1] 0.05 | nilotinib -0.059 | [2] -0.024 | dasatinib 0 | [3] -0.048 | [4] 0.029 | [5] -0.016 | tipifarnib -0.018 | mubritinib 0.022

UHRF1BP1L (UniProt A0JNW5)
inactive: bafetinib 0.055 | [1] -0.002 | nilotinib 0.105 | [2] 0.005 | dasatinib -0.003 | [3] -0.029 | [4] 0.036 | [5] 0.038 | tipifarnib -0.065 | mubritinib 0.007

UBAP1 isoform 4 (UniProt Q9NZ09)
inactive: bafetinib -0.026 | [1] -0.022 | nilotinib -0.082 | [2] -0.15 | dasatinib -0.086 | [3] 0.009 | [4] 0.015 | [5] -0.015 | tipifarnib -0.131 | mubritinib 0.084

TTC38 (UniProt Q5R3I4)
inactive: bafetinib -0.012 | [1] 0.021 | nilotinib 0.038 | [2] 0.034 | dasatinib 0.024 | [3] -0.04 | [4] 0.071 | [5] -0.021 | tipifarnib 0.05 | mubritinib 0.322

WRB (UniProt O00258)
UniProt O00258, sequence (O00258 whole entry, looked up): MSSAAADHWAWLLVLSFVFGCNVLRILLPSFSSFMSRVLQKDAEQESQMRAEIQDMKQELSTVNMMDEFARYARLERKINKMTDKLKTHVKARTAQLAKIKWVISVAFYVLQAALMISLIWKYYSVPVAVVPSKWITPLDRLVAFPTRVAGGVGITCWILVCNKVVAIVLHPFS
inactive: bafetinib -0.072 | [1] -0.011 | nilotinib 0.015 | [2] 0.005 | dasatinib 0.031 | [3] -0.036 | [4] -0.011 | [5] 0.089 | tipifarnib 0.024 | mubritinib 0.052

VTI1A (UniProt Q96AJ9)
UniProt Q96AJ9, sequence (Q96AJ9 whole entry, looked up): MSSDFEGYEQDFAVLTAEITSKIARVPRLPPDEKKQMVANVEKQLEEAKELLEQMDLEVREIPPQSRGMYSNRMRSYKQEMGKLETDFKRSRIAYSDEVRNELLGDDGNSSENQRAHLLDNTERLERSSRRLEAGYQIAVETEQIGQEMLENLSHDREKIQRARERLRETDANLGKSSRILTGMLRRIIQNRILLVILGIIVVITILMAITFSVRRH
inactive: bafetinib -0.004 | [1] -0.061 | nilotinib -0.006 | [2] -0.001 | dasatinib 0.004 | [3] -0.005 | [4] -0.001 | [5] 0.01 | tipifarnib 0.081 | mubritinib -0.007

VPS33B (UniProt Q9H267)
inactive: bafetinib 0.01 | [1] 0.04 | nilotinib -0.056 | [2] -0.158 | dasatinib -0.209 | [3] 0.099 | [4] 0.017 | [5] -0.069 | tipifarnib -0.107 | mubritinib 0.054

WDR47 (UniProt O94967)
UniProt O94967, sequence (O94967 whole entry, looked up): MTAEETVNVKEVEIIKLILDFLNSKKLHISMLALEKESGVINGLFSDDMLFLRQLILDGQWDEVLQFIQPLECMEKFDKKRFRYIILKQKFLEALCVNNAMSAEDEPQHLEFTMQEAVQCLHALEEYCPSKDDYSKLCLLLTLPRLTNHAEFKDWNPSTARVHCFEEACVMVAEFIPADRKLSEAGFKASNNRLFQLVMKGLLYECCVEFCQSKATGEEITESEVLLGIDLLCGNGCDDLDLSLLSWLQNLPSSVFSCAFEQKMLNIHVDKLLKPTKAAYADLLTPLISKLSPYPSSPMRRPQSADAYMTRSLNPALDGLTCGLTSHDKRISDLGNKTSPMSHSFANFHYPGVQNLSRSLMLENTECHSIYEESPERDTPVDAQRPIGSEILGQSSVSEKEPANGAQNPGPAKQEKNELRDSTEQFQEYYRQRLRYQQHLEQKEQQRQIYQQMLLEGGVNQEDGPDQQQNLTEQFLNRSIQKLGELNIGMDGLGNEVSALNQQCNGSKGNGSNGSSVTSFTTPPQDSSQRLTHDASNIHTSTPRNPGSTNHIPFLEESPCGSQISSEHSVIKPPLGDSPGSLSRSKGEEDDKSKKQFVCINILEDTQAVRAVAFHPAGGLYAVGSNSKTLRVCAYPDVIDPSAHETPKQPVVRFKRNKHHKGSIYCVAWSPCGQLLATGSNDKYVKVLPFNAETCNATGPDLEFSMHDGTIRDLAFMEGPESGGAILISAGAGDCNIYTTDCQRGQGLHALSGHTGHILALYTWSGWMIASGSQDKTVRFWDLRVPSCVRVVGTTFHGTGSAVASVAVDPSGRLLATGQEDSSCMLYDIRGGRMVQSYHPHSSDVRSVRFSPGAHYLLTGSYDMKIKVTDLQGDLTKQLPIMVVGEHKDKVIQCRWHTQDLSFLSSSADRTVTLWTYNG
inactive: bafetinib 0.042 | [1] 0.004 | nilotinib 0.02 | [2] -0.046 | dasatinib -0.036 | [3] 0.067 | [4] 0.002 | [5] 0.033 | tipifarnib 0.039 | mubritinib -0.147

UBIAD1 (UniProt Q9Y5Z9)
inactive: bafetinib -0.004 | [1] -0.022 | nilotinib 0.074 | [2] 0.004 | dasatinib 0.176 | [3] -0.004 | [4] 0.052 | [5] 0.006 | tipifarnib 0.003 | mubritinib -0.144

UPF3B (UniProt Q9BZI7)
UniProt Q9BZI7, sequence (Q9BZI7 whole entry, looked up): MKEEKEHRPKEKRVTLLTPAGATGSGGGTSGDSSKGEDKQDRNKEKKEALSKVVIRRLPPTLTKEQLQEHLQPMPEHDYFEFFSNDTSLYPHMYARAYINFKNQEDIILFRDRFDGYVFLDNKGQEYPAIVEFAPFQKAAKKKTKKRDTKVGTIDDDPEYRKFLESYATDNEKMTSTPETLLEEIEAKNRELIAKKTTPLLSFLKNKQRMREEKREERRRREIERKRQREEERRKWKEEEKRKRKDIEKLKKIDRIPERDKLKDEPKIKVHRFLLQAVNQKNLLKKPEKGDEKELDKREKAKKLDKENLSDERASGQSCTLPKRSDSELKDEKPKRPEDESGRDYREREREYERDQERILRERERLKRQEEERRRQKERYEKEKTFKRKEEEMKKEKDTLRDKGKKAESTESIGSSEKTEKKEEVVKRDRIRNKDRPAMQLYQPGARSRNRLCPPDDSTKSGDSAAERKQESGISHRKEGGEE
inactive: bafetinib 0.108 | [1] 0.055 | nilotinib -0.15 | [2] 0.098 | dasatinib 0.143 | [3] -0.085 | [4] -0.225 | [5] -0.24 | tipifarnib 0.106 | mubritinib -0.098

VWA8 (UniProt A3KMH1)
UniProt A3KMH1, sequence (A3KMH1 whole entry, looked up): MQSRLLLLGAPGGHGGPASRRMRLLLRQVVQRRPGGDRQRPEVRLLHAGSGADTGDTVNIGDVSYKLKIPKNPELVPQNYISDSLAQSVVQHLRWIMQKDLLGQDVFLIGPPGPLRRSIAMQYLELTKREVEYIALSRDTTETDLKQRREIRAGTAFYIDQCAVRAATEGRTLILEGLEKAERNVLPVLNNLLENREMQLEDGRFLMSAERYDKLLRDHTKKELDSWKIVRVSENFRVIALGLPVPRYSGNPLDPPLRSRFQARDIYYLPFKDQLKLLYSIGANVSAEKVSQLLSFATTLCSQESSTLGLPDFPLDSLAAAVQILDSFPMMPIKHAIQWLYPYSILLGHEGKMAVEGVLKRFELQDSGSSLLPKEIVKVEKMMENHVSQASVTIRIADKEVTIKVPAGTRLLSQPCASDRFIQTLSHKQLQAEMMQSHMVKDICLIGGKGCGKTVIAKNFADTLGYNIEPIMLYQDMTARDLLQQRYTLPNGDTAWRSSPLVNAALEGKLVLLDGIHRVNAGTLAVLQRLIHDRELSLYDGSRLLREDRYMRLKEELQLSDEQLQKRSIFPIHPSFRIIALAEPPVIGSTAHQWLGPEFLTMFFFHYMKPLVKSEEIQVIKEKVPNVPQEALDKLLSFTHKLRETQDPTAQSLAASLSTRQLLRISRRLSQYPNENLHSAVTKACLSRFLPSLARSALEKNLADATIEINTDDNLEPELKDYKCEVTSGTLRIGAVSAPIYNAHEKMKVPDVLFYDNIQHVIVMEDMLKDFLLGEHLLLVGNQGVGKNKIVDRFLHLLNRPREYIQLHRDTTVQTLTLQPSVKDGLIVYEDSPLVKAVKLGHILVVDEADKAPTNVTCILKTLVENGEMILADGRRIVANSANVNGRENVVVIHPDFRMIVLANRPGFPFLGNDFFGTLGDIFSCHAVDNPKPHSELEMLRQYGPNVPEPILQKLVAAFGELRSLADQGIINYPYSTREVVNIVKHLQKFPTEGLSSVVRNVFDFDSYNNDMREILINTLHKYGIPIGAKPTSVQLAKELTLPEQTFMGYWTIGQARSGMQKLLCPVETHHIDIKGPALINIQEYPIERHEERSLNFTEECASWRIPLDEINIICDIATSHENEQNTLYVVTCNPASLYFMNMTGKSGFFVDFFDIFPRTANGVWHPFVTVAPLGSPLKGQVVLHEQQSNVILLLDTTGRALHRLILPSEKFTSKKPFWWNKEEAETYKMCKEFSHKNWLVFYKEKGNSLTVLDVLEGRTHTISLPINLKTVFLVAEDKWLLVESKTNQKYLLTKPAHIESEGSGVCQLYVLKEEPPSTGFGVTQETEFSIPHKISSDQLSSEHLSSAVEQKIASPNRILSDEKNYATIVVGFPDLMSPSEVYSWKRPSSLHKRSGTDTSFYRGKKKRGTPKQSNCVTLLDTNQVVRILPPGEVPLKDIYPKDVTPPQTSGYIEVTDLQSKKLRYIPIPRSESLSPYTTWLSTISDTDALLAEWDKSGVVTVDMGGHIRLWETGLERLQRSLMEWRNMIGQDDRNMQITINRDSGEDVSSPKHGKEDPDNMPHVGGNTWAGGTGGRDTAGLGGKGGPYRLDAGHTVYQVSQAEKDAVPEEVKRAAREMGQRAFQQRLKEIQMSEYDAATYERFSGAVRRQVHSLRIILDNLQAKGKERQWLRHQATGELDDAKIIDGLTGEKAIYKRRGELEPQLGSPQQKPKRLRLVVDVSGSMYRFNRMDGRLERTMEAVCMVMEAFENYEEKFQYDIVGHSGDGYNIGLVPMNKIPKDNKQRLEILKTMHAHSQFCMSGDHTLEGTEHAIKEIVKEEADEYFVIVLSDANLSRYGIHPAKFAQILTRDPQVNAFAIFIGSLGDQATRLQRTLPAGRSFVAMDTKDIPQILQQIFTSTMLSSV
inactive: bafetinib -0.113 | [1] -0.001 | nilotinib -0.099 | [2] -0.018 | dasatinib -0.158 | [3] -0.016 | [4] -0.057 | [5] 0.067 | tipifarnib 0.036
active: mubritinib -0.255

TMTC3 (UniProt Q6ZXV5)
inactive: bafetinib -0.07 | [1] -0.02 | nilotinib -0.036 | [2] 0 | dasatinib -0.055 | [3] 0.015 | [4] -0.051 | [5] 0.061 | tipifarnib -0.018 | mubritinib 0.011

TRMT2A (UniProt Q8IZ69)
UniProt Q8IZ69, sequence (Q8IZ69 whole entry, looked up): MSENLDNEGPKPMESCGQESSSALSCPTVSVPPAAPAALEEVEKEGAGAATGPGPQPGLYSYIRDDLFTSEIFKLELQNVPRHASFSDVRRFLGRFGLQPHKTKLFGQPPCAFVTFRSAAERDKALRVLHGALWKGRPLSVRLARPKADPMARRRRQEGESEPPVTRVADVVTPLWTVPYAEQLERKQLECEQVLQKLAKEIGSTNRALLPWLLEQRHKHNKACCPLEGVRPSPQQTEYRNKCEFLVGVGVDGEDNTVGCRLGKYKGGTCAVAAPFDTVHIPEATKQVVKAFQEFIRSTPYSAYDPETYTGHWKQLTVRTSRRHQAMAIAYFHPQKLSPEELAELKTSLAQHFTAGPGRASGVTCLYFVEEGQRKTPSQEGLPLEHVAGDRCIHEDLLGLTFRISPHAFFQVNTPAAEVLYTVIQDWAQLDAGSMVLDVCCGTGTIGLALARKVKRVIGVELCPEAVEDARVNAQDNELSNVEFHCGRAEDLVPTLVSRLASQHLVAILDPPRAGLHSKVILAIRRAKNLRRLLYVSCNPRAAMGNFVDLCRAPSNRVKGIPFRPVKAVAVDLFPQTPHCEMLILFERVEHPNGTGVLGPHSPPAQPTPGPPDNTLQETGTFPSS
inactive: bafetinib 0.059 | [1] -0.001 | nilotinib 0.021 | [2] -0.048 | dasatinib -0.019 | [3] -0.064 | [4] 0 | [5] 0.009 | tipifarnib 0.03 | mubritinib -0.005

UXT isoform 2 (UniProt Q9UBK9)
UniProt Q9UBK9, sequence (Q9UBK9 whole entry, looked up): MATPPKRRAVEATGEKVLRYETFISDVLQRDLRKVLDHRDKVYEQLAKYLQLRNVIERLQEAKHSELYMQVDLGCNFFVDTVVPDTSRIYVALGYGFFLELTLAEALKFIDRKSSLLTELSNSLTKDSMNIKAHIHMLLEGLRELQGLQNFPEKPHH
inactive: bafetinib 0.016 | [1] 0.036 | nilotinib 0.04 | [2] -0.068 | dasatinib -0.033 | [3] 0.001 | [4] 0.11 | [5] 0.026 | tipifarnib -0.144 | mubritinib 0.014

TNPO2 (UniProt O14787)
inactive: bafetinib -0.004 | [1] 0.129 | nilotinib -0.122 | [2] -0.111 | dasatinib -0.173 | [3] -0.087 | [4] -0.076 | [5] -0.011 | tipifarnib -0.011 | mubritinib 0.043

WBP4 (UniProt O75554)
inactive: bafetinib -0.043 | [1] 0.14 | nilotinib 0.001 | [2] -0.006 | dasatinib 0.014 | [3] -0.023 | [4] 0.037 | [5] 0.047 | tipifarnib 0.023 | mubritinib 0.06

TMEM9 (UniProt Q9P0T7)
inactive: bafetinib 0.028 | [1] -0.048 | nilotinib -0.017 | [2] -0.022 | dasatinib -0.087 | [3] -0.037 | [4] 0.057 | [5] -0.007 | tipifarnib -0.068 | mubritinib 0.025

WDR7 (UniProt Q9Y4E6)
inactive: bafetinib -0.034 | [1] 0.082 | nilotinib -0.089 | [2] -0.01 | dasatinib -0.058 | [3] -0.034 | [4] 0.085 | [5] -0.084 | tipifarnib 0.058 | mubritinib -0.118
